# Measured values as given in the supplement of paper PMC6607015.
# Counter-ions that a name gives are not always drawn.
# Assays:
# Conditions in all cases: compound concentration in added solution (µM; 5 µl added to 20 µl cells): 10; 18 h
# A431 [1] = test: LBPA endosome anti-LBPA integrated intensity (sum per cell), Z-score; higher = more LBPA staining
# In short: (§1)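 Reported values are Z-scores from AcuityXpress normalisation of per-cell integrated LBPA or filipin staining. HeLa MZ or A431 cells (3,500/well in 20 µl) were seeded onto 5 µl of 10 µM compound solution in duplicate 384-well plates, incubated 18 h, fixed in 4% PFA, stained and imaged at 20×. MetaXpress segmentation measured the intensity over the whole cell or within LBPA endosomes.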
# HeLa MZ [2] = test: as above
# In short: as §1
# A431 [3] = test: whole-cell filipin (free cholesterol) integrated intensity, Z-score; higher = more cholesterol staining
# In short: as §1
# HeLa MZ [4] = test: as above
# In short: as §1
# A431 [5] = test: filipin (cholesterol) integrated intensity within LBPA endosomes, Z-score; higher = more cholesterol in LBPA endosomes
# In short: as §1
# HeLa MZ [6] = test: as above
# In short: as §1
SMILES,LBPA endosome anti-LBPA integrated intensity (z-score) (A431 [1]),LBPA endosome anti-LBPA integrated intensity (z-score) (HeLa MZ [2]),whole-cell filipin (z-score) (A431 [3]),whole-cell filipin (z-score) (HeLa MZ [4]),filipin (z-score) (A431 [5]),filipin (z-score) (HeLa MZ [6])
N=C(N=C(N)N)N1CCOCC1 [Moroxidine hydrochloride],-0.598,-1.32,-1.06,-0.892,-0.527,-0.669
CC(CN(C)C)CN1c2ccccc2CCc2ccccc21 (configuration not stated) [Trimipramine maleate salt],2.39,1.13,1.92,0.599,2.57,1.53
CN1CCN(c2c(F)cc3c(=O)c(C(=O)O)cn(CCF)c3c2F)CC1 [Fleroxacin],-0.492,-0.0484,-0.0639,0.23,-0.354,-0.239
CCS(=O)(=O)CCn1c([N+](=O)[O-])cnc1C [Tinidazole],-0.319,-0.148,-0.195,-0.143,-0.394,-0.524
CCOC(=O)C1=C(C)NC(C)=C(C(=O)OC)C1c1cccc(Cl)c1Cl (configuration not stated) [Felodipine],-0.574,-0.618,-0.869,-0.774,-0.49,-0.476
O=C1OCCN1/N=C/c1ccc([N+](=O)[O-])o1 [Furazolidone],-0.473,-0.0304,-0.00282,0.522,-0.483,-0.65
CCCCOc1ccc(C(=O)CCN2CCCCC2)cc1 [Dyclonine hydrochloride],0.717,0.215,0.502,-0.794,0.482,-0.156
c1ccc(CC2=NCCN2)cc1 [Tolazoline hydrochloride],-0.404,0.69,-0.609,-0.502,-0.487,-0.331
CN1CCC(=C2c3ccccc3CCc3sccc32)CC1 [Pizotifen malate],2.92,2.11,2.58,-0.0276,2.82,1.53
O=C(NCCNCC(O)COc1ccc(O)cc1)N1CCOCC1 (configuration not stated) [Xamoterol hemifumarate],-0.337,-0.849,-0.403,-0.263,-0.407,-0.533
CN(C)CCCN1c2ccccc2CCc2ccccc21 [Imipramine hydrochloride],0.746,0.11,0.885,-0.699,1.08,0.828
CCN(CCCc1ccccc1)CCCc1ccccc1 [Alverine citrate salt],2.06,1.56,1.13,-0.0321,1.44,0.403
